Holding throughout (assay): NCI-60 one-dose screen, 48 h (100 = growth as untreated, 0 = no growth, -100 = all killed)
One test relates to DU-145 prostate. The conditions noted are these: 10 µM unless noted.
For another test, the system named is K-562 leukemia. The conditions noted are these: 10 µM unless noted.
In another test the test system is MALME-3M melanoma. The conditions noted are these: 10 µM unless noted.
The test system of another test is MDA-MB-231 breast. The conditions noted are these: 10 µM unless noted.
A further test deals with SF-268 CNS. The conditions noted are these: 10 µM unless noted.
A further test concerns SF-295 CNS. The conditions noted are these: 10 µM unless noted.
Another test relates to SF-539 CNS. The conditions noted are these: 10 µM unless noted.
In a further test the test system is M14 melanoma. The conditions noted are these: 10 µM unless noted.
The test system of another test is UACC-257 melanoma. The conditions noted are these: 10 µM.

Compounds without any hit were thinned out: in the full panel of roughly 83,000, 20% have a hit.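 Assay: single dose, 48 h. Readout: percent growth (0 = no net growth; negative = cell death). Active: <10.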 Values without a mark were called inactive. Activity calls are given as the source filed them.

On to `COc1ccc(NC(=S)/N=c2\oc3c(OC)cccc3cc2-c2cc3ccccc3[nH]2)cc1`, for which the growth was 62.6% in the test on DU-145 prostate; 81.4% with K-562 leukemia; 63.5% in the test with MALME-3M melanoma; 42.2% with MDA-MB-231 breast; 73% in the test on SF-268 CNS; 84.6% in the test on SF-295 CNS. Besides, the growth was 26.4% in the test on SF-539 CNS and 93.5% in the test with M14 melanoma.

Regarding `COc1cc2oc(-c3cccc(NC(=O)Nc4ccc5c(c4)OCO5)c3)cc(=O)c2c(OC)c1OC`, the growth in the test on DU-145 prostate was 65.4%; in the test with K-562 leukemia, 41.9%; with MALME-3M melanoma it was 75.7%; with MDA-MB-231 breast it was 61.3%; with SF-268 CNS it was 75.6%; in the test on SF-295 CNS, 60%. In addition, the growth in the test with SF-539 CNS is 81.8%; in the test on M14 melanoma, -9.91% (active).

Turning to `COc1ccc(C(=O)N2CCN(C(=O)c3cc(OC)c(OC)c(OC)c3)CC2)cc1OCCCCOc1cc2c(cc1OC)C(=O)N1CCC[C@H]1C=N2`, the growth is 113% in the test on DU-145 prostate; 116% with K-562 leukemia; 126% in the test with MALME-3M melanoma; 82.4% with MDA-MB-231 breast; 126% in the test on SF-268 CNS; 109% in the test on SF-295 CNS. The results for the growth with SF-539 CNS and in the test with M14 melanoma were 98.9% and 115%, respectively.

For `O=c1oc2c([nH]c3ccc4ccccc4c32)c2ccccc12`, the growth with DU-145 prostate was 106%; in the test with K-562 leukemia, 124%; in the test on MALME-3M melanoma it was 115%; in the test with MDA-MB-231 breast, 112%; with SF-268 CNS, 115%; in the test on SF-295 CNS it was 99.6%. Further, the growth is 102% in the test on SF-539 CNS and 109% in the test on M14 melanoma.

Take `FC(F)(F)c1cccc(-n2nnc3cnc(Nc4ccc(N5CCCCC5)cc4)nc32)c1`: the growth in the test on DU-145 prostate is 57.6%; in the test on K-562 leukemia it was 67.3%; in the test with MALME-3M melanoma, 41.6%; with MDA-MB-231 breast, 58.7%; in the test on SF-268 CNS, 55.5%; in the test on SF-295 CNS, 93.6%. Also, the growth was 90.7% with SF-539 CNS, 63.4% with UACC-257 melanoma and 33.8% in the test on M14 melanoma.

As to `COc1cccc(NC(=O)Cn2cc3c(=O)oc4ccccc4c3n2)c1`, the growth is 103% in the test on DU-145 prostate; 103% in the test on K-562 leukemia; 103% with MALME-3M melanoma; 96.6% in the test with MDA-MB-231 breast; 103% with SF-268 CNS; 97.2% in the test on SF-295 CNS. Moreover, the growth with SF-539 CNS is 102%; in the test with UACC-257 melanoma, 101%; in the test on M14 melanoma it was 101%.

On to `Cc1ccc(S(=O)(=O)N2CCC(C(=O)Nc3ccc(F)cc3F)CC2)cc1`, for which the growth in the test on DU-145 prostate was 97.4%; with K-562 leukemia, 91.7%; in the test on MALME-3M melanoma, 104%; in the test on MDA-MB-231 breast, 87.1%; in the test on SF-268 CNS it was 111%; in the test with SF-295 CNS it was 81.8%. Besides, the growth with SF-539 CNS is 97.5%; in the test on M14 melanoma it was 102%.

Take `CCCCCC/C=C\CCCCCCCCOc1ccc(CCOP(=O)(O)OCC[N+](C)(C)C)cc1`: the growth is 98% with DU-145 prostate; 74.8% in the test on K-562 leukemia; 103% with MALME-3M melanoma; 88.3% in the test with MDA-MB-231 breast; 66.7% in the test on SF-268 CNS; 89.9% in the test with SF-295 CNS. Further, the results for the growth in the test on SF-539 CNS and with M14 melanoma were 94.7% and 88.1%, respectively.

On to `COc1cc(CCn2nnc3c(Nc4ccc(N5CCOCC5)cc4)ncnc32)cc(OC)c1`, for which the growth with DU-145 prostate was 99.3%; in the test with K-562 leukemia, 44.4%; in the test on MALME-3M melanoma, 100%; in the test with MDA-MB-231 breast, 91.9%; in the test on SF-268 CNS it was 99.7%; in the test with SF-295 CNS, 100%. Further, the figures for the growth in the test with SF-539 CNS, with UACC-257 melanoma and with M14 melanoma were 87.5%, 102% and 85.5%, respectively.

For `CCCCCCCCCN1C(=O)/C(=c2\sc3n(c2=O)C2C(NN=3)N(CC)C(=O)N2CC)c2ccccc21` (stereo unspecified), the growth with DU-145 prostate is 69.8%; in the test on K-562 leukemia, 21.3%; in the test on MALME-3M melanoma it was 50.7%; in the test with MDA-MB-231 breast, 63.9%; in the test with SF-268 CNS, 50.9%; in the test with SF-295 CNS, 61%. Besides, the growth in the test with SF-539 CNS was 8.03% (active); in the test with M14 melanoma, 90.8%.

`CCN1C(=S)N(CC)C2Nn3c(s/c(=C4\C(=O)N(C)c5ccccc54)c3=O)=NC21` (stereo unspecified): the growth was 34.6% with DU-145 prostate; 12.8% with K-562 leukemia; 51% in the test with MALME-3M melanoma; 42.1% in the test with MDA-MB-231 breast; 53.5% in the test on SF-268 CNS; 47.4% in the test on SF-295 CNS. Also, the growth in the test on SF-539 CNS is 6.07% (active); in the test with M14 melanoma, 70.2%.

For the compound `Nc1c(C(=O)Nc2cccc(C(F)(F)F)c2)sc2nc3c(cc12)C(O)CCC3` (stereo unspecified), the growth with DU-145 prostate is 9.15% (active); in the test with K-562 leukemia it was 14.4%; with MALME-3M melanoma, 51.2%; with MDA-MB-231 breast, 61.9%; in the test with SF-268 CNS it was 45.6%; in the test with SF-295 CNS, 27.2%. In addition, the figures for the growth in the test with SF-539 CNS, with UACC-257 melanoma and in the test with M14 melanoma were 21.6%, 44.2% and 30.9%, respectively.

On to `C/C(=N\NC(=O)CC#N)c1cc2cc(Cl)ccc2o1`, for which the growth in the test on DU-145 prostate is 103%; in the test with K-562 leukemia, 96.6%; with MALME-3M melanoma, 102%; in the test on MDA-MB-231 breast, 93.9%; in the test with SF-268 CNS, 102%; in the test on SF-295 CNS it was 99.7%. In addition, the growth in the test on SF-539 CNS was 82.9%; in the test with M14 melanoma, 104%.

As for `CCc1cccc(C)c1NC(=O)c1sc2nc3c(cc2c1N)C(=O)CCC3`, the growth was 14.2% with DU-145 prostate; 8.64% (active) in the test with K-562 leukemia; 45.1% with MALME-3M melanoma; 31% in the test with MDA-MB-231 breast; 42.7% in the test on SF-268 CNS; 10.8% in the test with SF-295 CNS. Further, the growth with SF-539 CNS is -14.4% (active); with UACC-257 melanoma, 66.6%; in the test with M14 melanoma, 12.5%.

With `O=c1oc2cc(OS(=O)(=O)c3ccc(F)cc3)ccc2c2c1CCCCC2`, the growth is 78.7% in the test with DU-145 prostate; 31.6% with K-562 leukemia; 83.5% with MALME-3M melanoma; 90.5% in the test with MDA-MB-231 breast; 86.8% with SF-268 CNS; 63.4% in the test on SF-295 CNS. Further, the values for the growth in the test with SF-539 CNS, in the test on UACC-257 melanoma and with M14 melanoma were 78.6%, 62.1% and 69.4%, respectively.

Values taken from PubChem BioAssay (NCI).
